Experimental data reported in PubChem BioAssay.

target: Neurogenic locus notch homolog protein 2 (Homo sapiens) (UniProt Q04721); assay: Notch2 binders on small-molecule microarrays, primary screen, biochemical, small-molecule microarray, 635 nm fluorescence, stem cell growth factors (AID 1073); settings: Notch2 binding, higher = more signal
Sequence (Q04721 whole entry, looked up): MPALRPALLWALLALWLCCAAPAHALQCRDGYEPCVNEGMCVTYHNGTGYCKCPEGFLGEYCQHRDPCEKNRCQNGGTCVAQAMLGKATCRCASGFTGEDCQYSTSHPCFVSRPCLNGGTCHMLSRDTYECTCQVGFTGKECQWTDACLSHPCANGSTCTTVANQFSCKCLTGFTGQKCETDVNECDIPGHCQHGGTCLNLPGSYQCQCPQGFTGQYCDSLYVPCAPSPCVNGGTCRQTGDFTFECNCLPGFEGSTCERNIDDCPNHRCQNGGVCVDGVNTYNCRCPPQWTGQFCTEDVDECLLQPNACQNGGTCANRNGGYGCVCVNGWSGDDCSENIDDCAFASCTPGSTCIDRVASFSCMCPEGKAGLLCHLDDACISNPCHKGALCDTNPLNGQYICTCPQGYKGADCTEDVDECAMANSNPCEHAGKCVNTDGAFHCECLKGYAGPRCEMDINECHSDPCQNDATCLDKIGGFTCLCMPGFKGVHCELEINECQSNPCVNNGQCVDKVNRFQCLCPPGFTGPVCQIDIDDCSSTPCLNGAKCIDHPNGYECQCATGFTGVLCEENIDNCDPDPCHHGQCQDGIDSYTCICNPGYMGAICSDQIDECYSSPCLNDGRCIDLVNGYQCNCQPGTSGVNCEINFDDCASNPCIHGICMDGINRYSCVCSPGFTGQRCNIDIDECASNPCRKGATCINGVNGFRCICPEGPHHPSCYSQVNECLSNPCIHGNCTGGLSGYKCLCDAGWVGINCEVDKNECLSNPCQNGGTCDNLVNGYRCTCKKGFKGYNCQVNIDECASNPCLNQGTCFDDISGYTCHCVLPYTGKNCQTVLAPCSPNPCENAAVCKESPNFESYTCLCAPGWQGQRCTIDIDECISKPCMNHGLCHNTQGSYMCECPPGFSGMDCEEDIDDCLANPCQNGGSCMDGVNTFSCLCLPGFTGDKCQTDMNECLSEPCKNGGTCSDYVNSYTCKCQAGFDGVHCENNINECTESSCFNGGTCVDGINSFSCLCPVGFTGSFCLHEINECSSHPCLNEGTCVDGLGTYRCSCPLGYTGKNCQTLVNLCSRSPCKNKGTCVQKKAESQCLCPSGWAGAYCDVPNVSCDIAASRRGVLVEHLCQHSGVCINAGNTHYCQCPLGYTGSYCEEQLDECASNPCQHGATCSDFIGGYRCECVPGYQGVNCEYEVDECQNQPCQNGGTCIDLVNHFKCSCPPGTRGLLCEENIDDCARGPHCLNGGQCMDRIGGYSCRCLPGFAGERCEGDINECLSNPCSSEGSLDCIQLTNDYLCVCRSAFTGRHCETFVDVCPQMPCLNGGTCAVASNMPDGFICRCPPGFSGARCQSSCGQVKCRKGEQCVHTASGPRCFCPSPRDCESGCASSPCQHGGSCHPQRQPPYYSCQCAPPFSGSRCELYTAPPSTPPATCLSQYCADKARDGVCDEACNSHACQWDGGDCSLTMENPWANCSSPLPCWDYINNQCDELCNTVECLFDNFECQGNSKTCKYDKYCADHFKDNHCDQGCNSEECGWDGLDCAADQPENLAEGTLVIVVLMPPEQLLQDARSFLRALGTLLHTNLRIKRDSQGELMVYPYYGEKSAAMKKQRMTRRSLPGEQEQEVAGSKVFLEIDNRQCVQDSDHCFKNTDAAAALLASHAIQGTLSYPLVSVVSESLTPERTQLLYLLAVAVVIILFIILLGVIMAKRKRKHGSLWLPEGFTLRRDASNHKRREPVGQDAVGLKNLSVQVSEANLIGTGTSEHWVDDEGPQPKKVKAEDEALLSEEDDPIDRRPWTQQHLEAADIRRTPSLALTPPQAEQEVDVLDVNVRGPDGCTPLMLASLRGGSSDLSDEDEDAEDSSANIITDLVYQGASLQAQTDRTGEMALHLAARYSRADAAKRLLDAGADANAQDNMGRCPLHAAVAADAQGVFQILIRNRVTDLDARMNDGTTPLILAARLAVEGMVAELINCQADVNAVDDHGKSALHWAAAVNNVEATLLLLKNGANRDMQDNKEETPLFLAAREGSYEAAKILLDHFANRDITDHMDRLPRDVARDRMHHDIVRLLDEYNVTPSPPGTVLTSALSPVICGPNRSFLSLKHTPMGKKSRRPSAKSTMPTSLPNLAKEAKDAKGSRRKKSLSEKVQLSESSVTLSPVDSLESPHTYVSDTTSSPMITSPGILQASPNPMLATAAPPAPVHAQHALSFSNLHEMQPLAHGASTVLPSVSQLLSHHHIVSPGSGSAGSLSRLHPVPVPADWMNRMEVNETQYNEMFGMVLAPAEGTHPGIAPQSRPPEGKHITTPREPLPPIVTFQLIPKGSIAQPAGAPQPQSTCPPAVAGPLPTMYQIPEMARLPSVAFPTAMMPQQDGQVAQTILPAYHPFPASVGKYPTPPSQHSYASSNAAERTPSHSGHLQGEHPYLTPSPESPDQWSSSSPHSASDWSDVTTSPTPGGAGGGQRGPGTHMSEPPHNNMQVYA

| SMILES | composite z-score |
| --- | --- |
| O=C1O[C@@H](c2ccccc2)[C@@H](c2ccccc2)N2[C@@H](c3ccc(O)cc3)[C@]3(C(=O)Nc4ccc(C#CC5=CCCCC5)cc43)[C@@H](C(=O)N3CCN(c4ncccn4)CC3)[C@H]12 | 0.846 |
| CC(C)C[C@@H]1NC(=O)[C@H]2C[C@@H](C(=O)NCCCCCC[N+](C)(C)C)[C@@H](c3cccc(OCCO)c3)N2C1=O | -0.356 |
| CCOC(=O)C[C@H]1[C@H](OC(=O)c2ccccc2-c2ccccc2)[C@@H](NC(=O)c2ccc3ccccc3n2)c2cc(OCCCO)ccc2N1C(=O)c1ccc2ccccc2n1 | 0.607 |
| C[C@H]1C2=C3C(CC[C@H]4C(OCc5ccc(F)cc5C(F)(F)F)OC[C@](C)([C@@H]34)N(C(=O)OC(C)(C)C)C2)C(CO)C1CO (stereo not given in full) | 1.57 |
| CCOc1cc(C(O)C2C=CC3C(=O)N(C)C(=O)C3N2N2CCCCC2)ccc1O (stereo not given) | 0.885 |
| C=C(COC)/C(=C/C[C@@H](OC(=O)c1ccncc1)c1cccc(OCCO)c1)c1cnc2ccccc2c1 | 1.76 |
| C=C(CCCC)/C(=C/C[C@@H](OC(C)=O)c1ccc(CO)o1)c1cc(C(=O)OC)ccc1OC | 0.621 |
| CC(C)(C)OC(=O)CC[C@]1(C(=O)NCCN2CCOCC2)N=C(c2ccc(OCCCO)cc2)O[C@H]1c1ccccc1N=[N+]=[N-] | 0.1 |
| Cc1ccc(S[C@]2(C(=O)NCC(F)(F)F)CC(=O)N(Cc3ccccc3)[C@@H]2c2ccc(CO)cc2)cc1 | -0.851 |
| COc1ccc(C#Cc2ccc3c(c2)[C@]2(C(=O)N3)[C@H](C(=O)N3CCc4cc(OC)c(OC)cc4C3)[C@H]3C(=O)O[C@H](c4ccccc4)[C@H](c4ccccc4)N3[C@@H]2c2ccc(O)cc2)cc1 | 0.781 |
| CN1C(=O)[C@@]2(CCS(=O)(=O)c3ccccc3)N=C(c3ccc(OCCCO)cc3)O[C@H]2c2ccccc21 | 1.45 |
| CC(C)C(=C=CC[C@@H](O)c1ccccc1OCCO)C[C@@H](O)COCc1ccccc1 | 0.429 |
| COc1ccc(C(O)C2C=CC3C(=O)N(Cc4ccccc4)C(=O)C3N2n2cnnc2)c2ccccc12 (stereo not given) | -0.782 |
| CCOC(=O)C[C@H]1[C@H](OC(=O)c2ccccc2-c2ccccc2)[C@@H](NC(=O)CC(C)C)c2cc(OCCCO)ccc2N1C(=O)c1ccc2ccccc2n1 | 0.549 |
| C=CC[C@H](OC(=O)Nc1ccc(OC)cc1)c1ccc(O)c2ccccc12 | 1.28 |
| COc1ccc(C(O)C2C=CC3C(=O)N(c4ccccc4)C(=O)C3N2Nc2ccccc2)cc1OCc1ccccc1 (stereo not given) | 1.51 |
| O=C1NC(=O)C2C1C=CC(C(O)c1cc(C(F)(F)F)cc(C(F)(F)F)c1)N2Nc1ccc(Cl)cc1Cl (stereo not given) | 0.351 |
| C=CCC(OC(C)=O)[C@@H]1[C@@H](N(Cc2cc3ccccc3o2)C(=O)Cc2ccc(F)cc2)c2cc(OCCCO)ccc2N1C(=O)c1ccc2ccccc2n1 (stereo not given in full) | -0.0518 |

| SMILES | composite z-score |
| --- | --- |
| COCCOC(=O)N1C(=O)[C@@]2(c3cc(C#CC4=CCCCC4)ccc31)[C@H](c1ccc(O)cc1)N1[C@H](c3ccccc3)[C@H](c3ccccc3)OC(=O)[C@H]1[C@@H]2C(=O)Nc1nc2ccccc2s1 | 1.24 |
| COCCOC(=O)N1C(=O)[C@@]2(c3cc(C#CC4(O)CCCCCC4)ccc31)[C@H](C(N)=O)[C@H]1C(=O)O[C@H](c3ccccc3)[C@H](c3ccccc3)N1[C@@H]2c1ccc(O)cc1 | 0.618 |
| COC(=O)[C@H](Cc1ccccc1)N1CC(/C=C/C2CC2)=C[C@@H]1[C@@H](O)Cc1ccccc1 | 1.38 |
| C=C(/C(=C/C[C@@H](OC(=O)c1ccncc1)c1ccccc1OCCO)c1cc(C(=O)OC)ccc1OC)C(C)C | 0.311 |
| COc1cc(CO)cc(I)c1O[C@H]1C=C(C(=O)NCCO)C[C@@H](N(Cc2ccc(F)cc2)C(=O)C2CCCO2)[C@@H]1O (stereo not given in full) | 0.159 |
| NC(=O)NCC#Cc1ccc2c(c1)[C@]1(C(=O)N2)[C@H](c2ccc(O)cc2)N2[C@H](c3ccccc3)[C@H](c3ccccc3)OC(=O)[C@H]2[C@@H]1C(=O)Nc1nc2ccccc2s1 | 0.768 |
| CCOC(=O)C1=CC[C@@H](c2cc(Cl)ccc2Cl)N(S(=O)(=O)c2ccc(C)cc2)[C@H]1c1ccc(OC)cc1 | 0.147 |
| COc1ccc(NN2C(C(O)c3ccccn3)C=CC3C(=O)N(C4CCCCC4)C(=O)C32)cc1 (stereo not given) | 1.59 |
| COc1ccc([Si](C)(C)[C@H]2[C@H](CCO)O[C@@]3(C(=O)N(Cc4cccc(N5CCCCC5=O)c4)c4ccccc43)[C@@H]2C)cc1 | 0.87 |
| CCCC[C@@H]1C[C@H]1[C@@H](NC(=O)c1cccnc1)c1ccc(-c2ccccc2)cc1 | -1.71 |
| C=CCNC(=O)[C@@H]1[C@H]2C(=O)O[C@H](c3ccccc3)[C@H](c3ccccc3)N2[C@H](c2ccc(OCCO)cc2)[C@@]12C(=O)N(C(=O)OCCOC)c1ccc(C#CC3=CCCCC3)cc12 | 1.35 |
| CC(C)NC(=O)[C@@]1(C)c2ccccc2C(=O)N(C(C)C)[C@H]1c1ccc(CO)cc1 | -0.792 |
| COCCOC(=O)N1C(=O)[C@@]2(c3cc(C#CC4(O)CCCCCC4)ccc31)[C@H](c1ccccc1OCCO)N1[C@H](c3ccccc3)[C@H](c3ccccc3)OC(=O)[C@H]1[C@@H]2C(N)=O | 1.35 |
| O=C1c2ccccc2[C@](Cc2ccccc2I)(C(=O)NCc2ccccc2)[C@H](c2ccc(CO)cc2)N1C1CCCCC1 | 1.13 |
| COC(=O)[C@@]1(Cc2ccc(OC)cc2)[C@H]2c3cc(C(=O)N(C)C)n(Cc4ccccc4)c3C[C@H]2CN1C(=O)c1ccccc1 | 0.571 |
| COC(=O)[C@]1(CCS(=O)(=O)c2ccccc2)N=C(c2ccc(OCCCO)cc2)O[C@@H]1c1ccccc1CN=[N+]=[N-] | 1.12 |
| CC(C)(C)OC(=O)CC[C@]1(C(=O)N2CCOCC2)N=C(c2ccc(OCCCO)cc2)O[C@H]1c1ccccc1 | 0.819 |
